Assay results: PubChem BioAssay (EPA / NIEHS)
Active and inactive are the calls of the source. The calls were made as follows: active = hit-call score of the fitted dose curve at least 0.9, where 1 is the maximum; inactive = score below 0.9.

Columns and labels:
[1] = molecular target: CCAAT/enhancer-binding protein beta (Homo sapiens) (UniProt P17676); test: ATG_C_EBP_CIS: Attagene CIS-FACTORIAL HepG2 Assay for human CCAAT/Enhancer Binding Protein (C/EBP) beta (AID 2282927); settings: HepG2 Attagene cis-factorial transcription factor reporter; actives raise or lower the signal
In short: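 Endogenous transcription factor activity in human liver HepG2 cells is inferred from induction of a CEBPB-linked reporter mRNA. Exposure lasts 24 h; activity is fitted in both directions relative to DMSO.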

[2] = ATG_CMV_CIS: Attagene CIS-FACTORIAL HepG2 Assay for human CMV (Internal Marker) (AID 2282928); settings: HepG2 CMV promoter reporter, transcription factor profiling; actives raise or lower the signal;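 also: endpoint acts as a background internal control marker rather than a target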
In short: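 Endogenous transcription factor activity read in HepG2 via transfected cis-promoter reporter units. After 24 h dosing, reporter mRNA measured by RT-PCR/capillary electrophoresis; gain or loss of signal fit relative to DMSO.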

[3] = ATG_AP_2_CIS: Attagene CIS-FACTORIAL HepG2 Assay for human Activator Protein 2 (AP-2) (AID 2282932); settings: HepG2 AP-2 cis-reporter, Attagene transcription factor profiling; actives raise or lower the signal
In short: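 Step one: transient transfection of HepG2 with reporter transcription units. Step two: 24 h chemical exposure. Step three: RNA extraction, RT-PCR, labelled fragment analysis by capillary electrophoresis; DMSO serves as baseline.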

[4] = ATG_BRE_CIS: Attagene CIS-FACTORIAL HepG2 Assay for human Bone Morphogenetic Protein (BMP) Response Element (BRE) (AID 2282933); settings: HepG2 BMP response element reporter, Attagene transcription factor profiling; actives raise or lower the signal
In short: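 After a 24 h chemical treatment, transiently transfected HepG2 cells were lysed for RNA; reporter transcripts were quantified by fluorescent RT-PCR and capillary electrophoresis, normalised to DMSO.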

[5] = molecular target: Transcription factor E2F1 (Homo sapiens) (UniProt Q01094); test: ATG_E2F_CIS: Attagene CIS-FACTORIAL HepG2 Assay for human E2F Transcription Factor 1 (AID 2282935); settings: HepG2 Attagene cis-reporter, E2F reporter RNA transcripts; actives raise or lower the signal
In short: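 Total RNA from 24 h-treated, reporter-transfected HepG2 cells undergoes DNase I treatment, oligo(dT) reverse transcription, PCR and 6-FAM primer extension before capillary electrophoresis.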

[6] = ATG_E_Box_CIS: Attagene CIS-FACTORIAL HepG2 Assay for human Enhancer Box (E-box) (AID 2282936); settings: HepG2 E-box cis-reporter transcription, actives raise or lower the signal
In short: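 DMSO served as negative control and baseline for bidirectional fitting. Human hepatoma HepG2 cells, transiently transfected with cis-reporter constructs, were dosed 24 h; reporter mRNA read by RT-PCR and capillary electrophoresis.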

[7] = ATG_M_61_CIS: Attagene CIS-FACTORIAL HepG2 Assay for M61 Transcription Factor (Internal Marker) (AID 2282937); settings: HepG2 Attagene CIS-FACTORIAL M61 internal marker reporter; actives raise or lower the signal
In short: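 Multiplexed reporter mRNA assay, HepG2 human hepatoma cells, 24 h treatment. Signal: FAM-labelled, HpaI-digested RT-PCR fragments by CE. Fit: bidirectional, baseline DMSO.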

[8] = ATG_EGR_CIS: Attagene CIS-FACTORIAL HepG2 Assay for human Early Growth Response 1 (EGR1) (AID 2282938); settings: HepG2 Attagene CIS-FACTORIAL EGR reporter mRNA; actives raise or lower the signal
In short: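 Multiplexed cis-reporter system in human hepatoma HepG2 cells, transiently transfected. Cells are dosed for 24 h; reporter transcripts are amplified, fluorescently tagged and sized by capillary electrophoresis, with DMSO as negative control.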

[9] = ATG_M_19_CIS: Attagene CIS-FACTORIAL HepG2 Assay for M19 Transcription Factor (Internal Marker) (AID 2282939); settings: HepG2 Attagene CIS-FACTORIAL M19 internal marker reporter; actives raise or lower the signal
In short: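 In this multiplexed cell assay, transiently transfected HepG2 reporter units report endogenous transcription-factor activity; after 24 hours of treatment, labelled reporter cDNA fragments are quantified by capillary electrophoresis and fitted bidirectionally against DMSO.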

[10] = ATG_FoxO_CIS: Attagene CIS-FACTORIAL HepG2 Assay for human Forkhead box O (FoxO) (AID 2282943); settings: HepG2 Attagene cis-reporter, FoxO element, mRNA; actives raise or lower the signal
In short: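 HepG2, transient MRTU transfection (cis element, endogenous TFs). Dose 24 h. TriZol RNA → oligo(dT) RT → PCR → 6-FAM primer extension → HpaI cut → CE. Gain/loss vs DMSO.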

[11] = ATG_GATA_CIS: Attagene CIS-FACTORIAL HepG2 Assay for human GATA Binding Protein (AID 2282944); settings: HepG2 GATA cis-element reporter, Attagene multiplex mRNA; actives raise or lower the signal
In short: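 Measures endogenous transcription factor-driven reporter mRNA in HepG2 cells transiently carrying cis-regulated constructs. 24 h dosing; RNA via oligo(dT) reverse transcription, PCR, HpaI digestion, capillary electrophoresis; fitted relative to DMSO.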

[12] = ATG_GLI_CIS: Attagene CIS-FACTORIAL HepG2 Assay for human Zinc Finger Protein GLI1 (AID 2282945); settings: HepG2, Attagene cis-factorial reporter mRNA, GLI element; actives raise or lower the signal
In short: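 Bidirectional curve fits relative to DMSO, using reporter mRNA levels from RT-PCR plus capillary electrophoresis. Cells were HepG2 transiently carrying cis-regulated reporter constructs, harvested 24 h after dosing.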

[13] = ATG_ISRE_CIS: Attagene CIS-FACTORIAL HepG2 Assay for human Interferon Regulatory Factor 1 (IRF1) binding to an Interferon-Stimulated Response Element (ISRE) (AID 2282948); settings: HepG2 ISRE cis-reporter (Attagene), mRNA transcription readout; actives raise or lower the signal
In short: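 Transfected HepG2 (multiple reporter transcription units, cis elements) dosed 24 h. RNA → oligo(dT) RT → PCR → 6-FAM primer extension → HpaI → CE. DMSO = negative control/baseline.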

[14] = ATG_M_32_CIS: Attagene CIS-FACTORIAL HepG2 Assay for M32 Transcription Factor (Internal Marker) (AID 2282949); settings: HepG2 Attagene cis-factorial M32 reporter, mRNA; actives raise or lower the signal;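 also: background control marker of the multiplexed CIS panel rather than a real target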
In short: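 Internal background marker read-out: RT-PCR/capillary electrophoresis fluorescence of reporter transcripts from transiently transfected HepG2 cells after 24 h chemical exposure. Activity fitted bidirectionally relative to DMSO negative control.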

[15] = ATG_M_06_CIS: Attagene CIS-FACTORIAL HepG2 Assay for M06 Transcription Factor (Internal Marker) (AID 2282950); settings: HepG2 Attagene CIS-FACTORIAL M06 internal marker reporter; actives raise or lower the signal
In short: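 One of many multiplexed endpoints: HepG2 reporter mRNA after 24 h dosing, detected by RT-PCR and capillary electrophoresis fluorescence; gain or loss of signal analysed against DMSO.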

[16] = ATG_MRE_CIS: Attagene CIS-FACTORIAL HepG2 Assay for human Metal Responsive Element (MRE) (AID 2282954); settings: HepG2 MRE cis-reporter transcription, Attagene multiplex; actives raise or lower the signal
In short: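 After a 24 h chemical exposure, transiently transfected HepG2 cells yield RNA whose reporter sequences are amplified, FAM-labelled and sized by capillary electrophoresis. Curves are fitted bidirectionally relative to DMSO.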

[17] = ATG_PXRE_CIS: Attagene CIS-FACTORIAL HepG2 Assay for human Pregnane X Receptor Element (PXRE) (AID 2282957); settings: HepG2 Attagene CIS-FACTORIAL PXRE reporter, mRNA; actives raise or lower the signal
In short: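 Cells: HepG2, transiently transfected reporter units under cis promoter control. Exposure: 24 h. Detection: reporter mRNA via RT-PCR/CE fluorescence; bidirectional fitting, DMSO-referenced.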

[18] = ATG_Sox_CIS: Attagene CIS-FACTORIAL HepG2 Assay for human SRY-box transcription factor (SOX) (AID 2282960); settings: HepG2 Attagene cis-factorial SOX reporter, mRNA; actives raise or lower the signal
In short: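 Fluorescence-labelled cDNA fragments from reporter transcripts, sized by CE, give the signal. Cells: HepG2, transiently transfected with cis-regulated reporter units. Exposure 24 h; DMSO negative control; bidirectional curve fitting.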

[19] = molecular target: Transcription factor Sp1 (Homo sapiens) (UniProt P08047); test: ATG_Sp1_CIS: Attagene CIS-FACTORIAL HepG2 Assay for human Specificity Protein 1 (Sp1) (AID 2282961); settings: HepG2 Sp1 cis-reporter transcription, actives raise or lower the signal
In short: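 Chemicals are dosed onto HepG2 cells transfected with multiple cis-promoter reporter constructs, and after 24 h reporter RNA is reverse-transcribed, PCR-amplified and resolved by capillary electrophoresis for fluorescence quantitation; activity is scored up or down against DMSO.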

[20] = ATG_SREBP_CIS: Attagene CIS-FACTORIAL HepG2 Assay for human Sterol Regulatory Element Binding (SREBP) (AID 2282962); settings: HepG2 Attagene cis-factorial SREBP reporter, mRNA; actives raise or lower the signal
In short: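 Transfected HepG2 (cis-regulated reporter library, endogenous TFs) → compound 24 h → total RNA → oligo(dT) RT → reporter-specific PCR → FAM primer extension, HpaI cut → CE fluorescence. Fit bidirectional vs DMSO.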

Measured: AC50

Transcription factor E2F1 (Homo sapiens), sequence (Q01094 whole entry, looked up): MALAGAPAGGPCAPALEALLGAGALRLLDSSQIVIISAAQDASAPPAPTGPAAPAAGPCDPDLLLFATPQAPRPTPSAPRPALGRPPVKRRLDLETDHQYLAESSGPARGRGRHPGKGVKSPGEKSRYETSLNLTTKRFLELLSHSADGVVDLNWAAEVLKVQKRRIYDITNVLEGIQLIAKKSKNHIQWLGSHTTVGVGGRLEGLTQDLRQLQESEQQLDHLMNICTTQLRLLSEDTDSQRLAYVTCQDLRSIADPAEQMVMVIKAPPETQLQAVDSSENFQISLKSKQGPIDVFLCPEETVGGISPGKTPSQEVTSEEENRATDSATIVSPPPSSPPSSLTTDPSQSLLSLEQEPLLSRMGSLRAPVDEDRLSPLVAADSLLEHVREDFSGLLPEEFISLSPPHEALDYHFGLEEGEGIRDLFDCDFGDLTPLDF
Transcription factor Sp1 (Homo sapiens), sequence (P08047 whole entry, looked up): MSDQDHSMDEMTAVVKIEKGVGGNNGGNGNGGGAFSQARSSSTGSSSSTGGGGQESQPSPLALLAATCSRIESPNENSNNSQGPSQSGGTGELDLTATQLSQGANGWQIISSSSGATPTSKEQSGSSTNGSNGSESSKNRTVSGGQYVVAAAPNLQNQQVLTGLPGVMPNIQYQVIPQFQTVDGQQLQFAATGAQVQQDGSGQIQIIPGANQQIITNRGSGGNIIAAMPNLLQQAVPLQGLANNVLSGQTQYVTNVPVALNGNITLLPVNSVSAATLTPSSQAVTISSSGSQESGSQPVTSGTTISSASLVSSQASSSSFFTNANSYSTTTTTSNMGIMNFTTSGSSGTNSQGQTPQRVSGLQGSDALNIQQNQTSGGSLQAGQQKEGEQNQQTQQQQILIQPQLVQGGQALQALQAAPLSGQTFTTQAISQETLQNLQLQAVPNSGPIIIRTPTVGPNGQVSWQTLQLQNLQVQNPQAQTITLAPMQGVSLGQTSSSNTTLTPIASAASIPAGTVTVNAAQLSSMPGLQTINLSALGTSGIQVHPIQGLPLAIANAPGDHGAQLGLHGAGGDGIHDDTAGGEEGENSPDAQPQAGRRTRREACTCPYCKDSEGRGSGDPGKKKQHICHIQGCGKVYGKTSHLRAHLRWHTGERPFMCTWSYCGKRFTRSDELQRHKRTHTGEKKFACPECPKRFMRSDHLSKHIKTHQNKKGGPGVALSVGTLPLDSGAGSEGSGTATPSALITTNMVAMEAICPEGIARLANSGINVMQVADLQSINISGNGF
CCAAT/enhancer-binding protein beta (Homo sapiens), sequence (P17676 whole entry, looked up): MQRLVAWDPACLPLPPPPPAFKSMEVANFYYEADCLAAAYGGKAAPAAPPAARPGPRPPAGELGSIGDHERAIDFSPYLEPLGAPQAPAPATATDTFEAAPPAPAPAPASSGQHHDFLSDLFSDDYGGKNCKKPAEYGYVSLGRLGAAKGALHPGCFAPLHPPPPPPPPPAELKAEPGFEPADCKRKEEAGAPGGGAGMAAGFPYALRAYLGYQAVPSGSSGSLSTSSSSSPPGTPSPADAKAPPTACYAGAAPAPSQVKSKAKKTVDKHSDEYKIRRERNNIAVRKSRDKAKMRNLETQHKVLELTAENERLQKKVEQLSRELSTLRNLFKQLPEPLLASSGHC

O=[N+]([O-])c1ccccc1C(F)(F)F
inactive: all assays above

CCCCCCCCCCCCCCCCCC[N+](C)(C)C
active: [1] 41.1 µM | [3] 38.6 µM | [6] 6.9 µM | [10] 42 µM | [11] 38.7 µM | [12] 43.6 µM | [14] 39.2 µM | [16] 40.1 µM | [18] 40.7 µM | [20] 6.46 µM
inactive: all other assays above

O=C(O)/C=C/C(=O)O
inactive: all assays above

NC(=O)c1ccc([N+](=O)[O-])cc1Cl
inactive: all assays above

CC/C=C\CCO
active: [17] 29.3 µM
inactive: all other assays above

CCc1cc(C(N)=S)ccn1
active: [17] 157 µM
inactive: all other assays above

CCCC[N+]1(C)CCCC1
inactive: all assays above

OCCN(CCO)c1cccc(Cl)c1
active: [17] 52.4 µM
inactive: all other assays above
